We go through 105 compounds from PubChem BioAssay AID977630 (Broad Institute, 2014).

Screen size: about 1,600 compounds; fewer than 10 were called active. Another 48% or so got no clear call; they are omitted.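 How the source made its calls: active means Normal-ribosome green reporter loss at least double humanized-ribosome red reporter loss, with overall culture growth inhibition under a set limit; inconclusive means no clear call, values can overlap the other calls; inactive means the rest.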 Not all results are given here. Entries with a potency or affinity are not part of this list.

This assay is described as follows: E. coli growth inhibition, wild-type GFP versus H38 humanized RFP strain – H38 mutant RFP vs wild-type GFP, cherry-pick, dose response (AID 977630). The settings on record: mixed culture, 24 h; series mostly up to 50 µM.
With `COC(=O)c1ccc(CSc2nc3ccccc3s2)o1`, the compound was called inactive.

`COc1ccccc1-c1noc2ncnc(Nc3ccccc3C)c12`: the result was inactive.

With `O=C(c1cccs1)c1c[nH]cc1-c1ccccc1`, the compound was classed as inactive.

As to `Cc1ccc(CSCC(=O)Nc2ccccc2F)cc1`, the compound was classed as inactive.

Take `COc1ccc(NC(=O)c2ccc(COc3ccccc3Br)o2)c(OC)c1`: the compound was classed as inactive.

As for `CCc1nnc(NC(=O)CSc2ncc(-c3ccccc3)[nH]2)s1`, the outcome was inactive.

Consider `COc1cccc(NC(=O)C2CCC(CNS(=O)(=O)c3cccc4cccnc34)CC2)c1` (stereo not given), for which the outcome was inactive.

Take `CCOC(=O)c1sc(Nc2cccc(Cl)c2)nc1C`: the compound was classed as inactive.

On to `Cn1c(=O)n(C)c2cc([N+](=O)[O-])c(N3CCN(C(=O)c4cccc(F)c4)CC3)cc21`, for which the result was inactive.

On to `Brc1ccc(-c2nc3c4ccccc4ccn3c2Cc2ccccc2)cc1`, for which the compound was called inactive.

Turning to `CCN(CC)CC(=O)Nc1sc2c(c1C(=O)c1ccccc1OC)CCC2`, the outcome was inactive.

`O=S(=O)(Cc1ccco1)Cc1nc(-c2ccc(Cl)cc2)cs1`: the call was inactive.

For `Cc1ccccc1NS(=O)(=O)c1cc(C(=O)NCCC2=CCCCC2)ccc1C`, the compound was called inactive.

Turning to `Cc1c(CCOC(=O)C23CC4CC(CC(C4)C2)C3)sc[n+]1Cc1ccccc1`, the call was inactive.

In the case of `O=C(CSc1nnc(-c2ccccc2F)n1C1CC1)Nc1cccnc1Cl`, the compound was classed as inactive.

As for `CSc1ccc(CN(C)CC(=O)NC(C)c2ccccc2)cc1` (stereo not given), the outcome was inactive.

Turning to `COc1cc[n+]([O-])cc1[N+](=O)[O-]`, the compound was called inactive.

`COc1ccc(OC2C(=O)N(Cc3ccc4c(c3)OCO4)C2c2sccc2C)cc1` (stereo not given): the outcome was inactive.

With `COc1ccc(C(=O)C[n+]2ccc3c(c2)nc(-c2cc(OC)c(OC)cc2OC)n3C)cc1`, the outcome was inactive.

In the case of `c1coc(CSc2ncnc3c2oc2ccccc23)c1`, the compound was called inactive.

Take `COc1cccc(SCC(=O)N2CCN(c3ccccc3)CC2)c1`: the compound was called inactive.

With `COc1ccc(C(=O)CSc2nc3ccccc3n2CC(=O)c2ccccc2)cc1`, the compound was called inactive.

With `O=C(Nc1cscc1S(=O)(=O)c1ccccc1)c1ccccc1Cl`, the result was inactive.

With `CC1Cc2ccccc2N1C(=O)CN1C(=O)NC(C)(CCc2ccccc2)C1=O` (stereo not given), the outcome was inactive.

With `O=C(COC(=O)c1ccc(O)cc1)Nc1ccccc1`, the result was inactive.

For the compound `O=S(=O)(NC1c2cccc3cccc(c23)C1Sc1ncccn1)c1ccccc1` (stereo not given), the compound was classed as inactive.

Turning to `O=[N+]([O-])c1ccc(/C=C/c2ccc3cccc([N+](=O)[O-])c3n2)cc1`, the call was inactive.

For `Cc1cc(C(=O)Nc2ccc(Cl)cc2)c(C)n1Cc1cccs1`, the call was inactive.

`CCCCOc1ccc(-c2nnn(CCC(=O)N3CCOCC3)n2)cc1`: the compound was classed as inactive.

Turning to `Cc1ccnc(NS(=O)(=O)c2ccc(NC(=O)c3ccc4c(c3)OCCO4)cc2)n1`, the compound was classed as inactive.

On to `CN1N=C2c3ccccc3CCC2C1c1ccc(F)cc1` (stereo not given), for which the compound was called inactive.

On to `COc1ccc(-c2nc(NC(C)=O)sc2-c2ccccc2)cc1`, for which the outcome was inactive.

On to `Nc1ccccc1Sc1c[nH]c2ccccc12`, for which the result was inactive.

As for `CCc1cccc(CC)c1NC(=O)Cn1c(-c2ccc(F)cc2)noc1=O`, the call was inactive.

With `Cc1ccc(C)c(N2CCN(C(=O)CCS(=O)(=O)c3ccc4c(c3)oc(=O)n4C)CC2)c1`, the outcome was inactive.

In the case of `CCOC(=O)c1cc2nc(-c3ccccc3)cc(C)n2n1`, the compound was called inactive.

Consider `O=C(NCc1ccccc1)C1C(=O)Nc2ccccc2C(=O)N1c1ccc2c(c1)OCCO2` (stereo not given), for which the compound was classed as inactive.

Regarding `CSc1ccccc1NC(=O)CN(c1cccc(C)c1)S(C)(=O)=O`, the call was inactive.

`CC(OC(=O)COc1ccccc1)C(=O)NC1CCCC1` (stereo not given): the call was inactive.

On to `O=S(=O)(c1ccc(Cl)cc1)N1CCN=C1SCc1cccc(Cl)c1`, for which the result was inactive.

As for `CCCN1C(=O)C(O)(c2c(C)[nH]c3ccccc23)c2ccccc21` (stereo not given), the result was inactive.

Take `COc1ccc(CNC(=O)c2sc3nc4c(c(C(F)(F)F)c3c2N)CCC4)cc1OC`: the outcome was inactive.

As to `CN(Cc1ccc([N+](=O)[O-])cc1)c1ccccc1`, the call was inactive.

With `Cc1ccc(NCC(=O)c2ccc(C)cc2)cc1`, the result was inactive.

As to `Cn1c(=O)c2c(-c3ccccc3)n(-c3cc([N+](=O)[O-])ccc3N)cc2n(C)c1=O`, the compound was classed as inactive.

For `CC1(C(=O)NS(=O)(=O)c2cccc(C#N)c2)CCN1C(=O)C1(c2ccc(Cl)cc2)CCC1` (stereo not given), the result was inactive.

For `C[C@@H]1CN([C@@H](C)CO)C(=O)c2cccc(NC(=O)c3nc4ccccc4s3)c2O[C@@H]1CN(C)CC1CC1`, the compound was called inactive.

As for `Cc1nc(-c2ccc([N+](=O)[O-])cc2)c(-c2ccccc2)o1`, the result was inactive.

For `O=C(CN1CCN(S(=O)(=O)c2ccc(Cl)cc2)CC1)Nc1ccc2c(c1)CCC2`, the result was inactive.

Take `CC(NC(=O)c1ccncc1)c1ccc(Cl)cc1Cl` (stereo not given): the compound was classed as inactive.

For `O=C(Nc1ccn(Cc2ccc(Cl)cc2)n1)c1ccccc1`, the outcome was inactive.

`CCCOC(=O)c1ccc(NC(=O)c2nc3nc(C)cc(C)n3n2)cc1`: the outcome was inactive.

For `C[C@@H]1CCCCO[C@H](CN(C)C(=O)CCCN(C)C)[C@H](C)CN([C@@H](C)CO)C(=O)c2cc(NC(=O)Nc3cccc4ccccc34)ccc2O1`, the outcome was inactive.

Consider `CCOc1ccccc1C(=O)NCC(=O)OCCOc1cccc(Cl)c1`, for which the outcome was inactive.

With `CCOC(=O)C(C)(C)n1nnc(-c2ccc([N+](=O)[O-])cc2)n1`, the outcome was inactive.

Regarding `O=c1c2ccccc2nc(SCc2ccccc2)n1CC1CCCO1` (stereo not given), the call was inactive.

As to `Cc1ccc(N2C(=S)NC3c4cc(Cl)ccc4OC2(C)C3C(=O)N(C)C)cc1` (stereo not given), the compound was classed as inactive.

As to `CC1(c2ccc3ccccc3c2)NC(=O)N(CC(=O)N2CCN(c3ccccc3O)CC2)C1=O` (stereo not given), the call was inactive.

As to `O=C(Nc1ccc(Br)cc1)c1cccnc1N1CCCCC1`, the compound was classed as inactive.

For `CCc1ccc2nc(SCC(=O)Nc3ccccc3N3CCOCC3)c(C#N)cc2c1`, the compound was called inactive.

As to `CSc1nc2ccc(NS(=O)(=O)c3ccc([N+](=O)[O-])cc3)cc2s1`, the compound was called inactive.

Consider `COc1ccc(C2CC(c3cccs3)=Nc3ccccc3S2)cc1` (stereo not given), for which the result was inactive.

Take `Cc1ccccc1CSc1nnc(-c2ccccn2)n1C`: the result was inactive.

For `CCOC(=O)c1c(C)[nH]c(C)c1S(=O)(=O)NCCN1CCN(c2ccccc2F)CC1`, the outcome was inactive.

Regarding `O=C(CSc1nnc(COc2cccc3cccnc23)o1)c1ccc(F)cc1`, the compound was classed as inactive.

In the case of `O=C(O)c1nn2c(C(F)(F)F)cc(-c3cccs3)nc2c1Cl`, the compound was classed as inactive.

Turning to `COc1ccc(CC(=O)Nc2cc(S(=O)(=O)Nc3ccc(OC)cc3)ccc2OC)cc1`, the compound was called inactive.

In the case of `COC(=O)c1cc(C)sc1NC(=O)CC1Nc2ccccc2NC1=O` (stereo not given), the compound was called inactive.

On to `COC(=O)c1sccc1NC(=O)CNC(=O)c1ccccc1`, for which the outcome was inactive.

On to `CCOC(=O)c1cccc(OS(=O)(=O)Cc2ccccc2)c1`, for which the call was inactive.

On to `CCOc1ccccc1N1CC(C(=O)Nc2cccc(S(=O)(=O)N3CCCCC3)c2)CC1=O` (stereo not given), for which the outcome was inactive.

Consider `c1cc2cc(-c3c(-c4ccc5c(c4)OCO5)noc3-c3ccsc3)ccc2[nH]1`, for which the call was inactive.

With `Cc1cc(C)cc(NC(=O)COC(=O)CC2CCCC2)c1`, the outcome was inactive.

For the compound `COc1cc(SC)ccc1C(=O)N(Cc1ccccc1)c1ccccn1`, the compound was classed as inactive.

For `COC(=O)c1nc(-c2ccc(C)cc2)[nH]c1C(C)(C)C`, the compound was classed as inactive.

Consider `O=C(O)CNC(=O)C(c1ccccc1)c1ccccc1`, for which the call was inactive.

On to `O=C(C[n+]1ccc(Cc2ccccc2)cc1)Nc1ccc([N+](=O)[O-])cc1Cl`, for which the compound was classed as inactive.

Take `CN(C)S(=O)(=O)c1cccc(NC(=O)c2ccc3c(c2)S(=O)(=O)N=C2CCCCCN23)c1`: the compound was classed as inactive.

As for `CC1Cc2cc(-c3csc(NC(=O)Cc4ccccc4)n3)ccc2N1S(C)(=O)=O` (stereo not given), the compound was called inactive.

As for `CCN=C1NN=C(c2ccc(C)cc2)CS1`, the compound was called inactive.

As to `COc1cc(CCN(C(=O)c2cc3ccccc3[nH]2)C(c2ccccn2)c2nc3ccccc3[nH]2)cc(OC)c1` (stereo not given), the call was inactive.

Turning to `NS(=O)(=O)c1ccc(CCNC(=O)CCCCCNc2nc(=S)[nH]c3ccccc23)cc1`, the outcome was inactive.

As to `CC(C)(C)S(=O)(=O)Cc1nc(-c2ccc(Cl)c(Cl)c2)cs1`, the result was inactive.

For the compound `Fc1ccc(-c2nc3ccc(Cl)cn3c2Cc2cccc(Cl)c2)cc1`, the compound was called inactive.

As to `Cc1cc(C(N)=O)nn1-c1c(Cl)cc(Cl)cc1Cl`, the outcome was inactive.

Turning to `Cc1ccc(NC(=O)COC(=O)CCNS(=O)(=O)c2c(Cl)cccc2Cl)cc1`, the compound was classed as inactive.

Consider `CSc1nnnn1-c1ccc(Cl)cc1`, for which the outcome was inactive.

With `Cc1noc(C)c1S(=O)(=O)N(Cc1ccccc1)C(C)C`, the call was inactive.

With `Cc1cccc(-n2cnc3cc([N+](=O)[O-])ccc32)c1`, the compound was called inactive.

In the case of `Cc1ccc(S(=O)(=O)N2CCCCC2C(=O)N2CCN(c3ccccc3F)CC2)cc1` (stereo not given), the result was inactive.

With `COC(=O)c1cc(C(=O)c2c(C)cc3ccccn23)cc([N+](=O)[O-])c1`, the result was inactive.

Consider `[O-][n+]1ccccc1/C=C/c1ccccc1`, for which the outcome was inactive.

With `Fc1ccccc1C1CCN(Cc2nc(COc3ccccc3)no2)C1` (stereo not given), the call was inactive.

For `CC(=O)c1ccc(OCC(=O)Nc2ccc3c(c2)CCC3)cc1`, the compound was called inactive.

`Cc1ccc(Cc2c(-c3cccc(Br)c3)nc3ccc(C)cn23)cc1`: the result was inactive.

On to `COc1ccc(S(=O)(=O)N2CCOc3ccccc32)cc1`, for which the compound was called inactive.

Consider `COc1ccc(-c2csc(NC(=O)c3ccccc3S(C)(=O)=O)n2)cc1`, for which the call was inactive.

Turning to `O=C(OCC(=O)N1CCOCC1)c1cccc(S(=O)(=O)N2CCCc3ccccc32)c1`, the outcome was inactive.

`O=C(CCC(=O)N1CCN(c2ccc(F)cc2)CC1)c1ccc(F)cc1`: the outcome was inactive.

In the case of `COc1ccc(C(=O)Nc2cccc3ccccc23)cc1`, the result was inactive.

For `Cc1cc(-c2ccc(C)c(S(=O)(=O)NCC3CCN(Cc4ccccc4F)CC3)c2)on1`, the outcome was inactive.

In the case of `O=S(=O)(c1cnc(Cl)c(Cl)c1)N1CCc2ccccc21`, the outcome was inactive.

Turning to `O=C(COC(=O)c1ccccc1O)NCCC1=CCCCC1`, the call was inactive.

`C=CCN(c1ccccc1)S(=O)(=O)c1ccc(Cl)c(C(=O)OCC(=O)NCCCN2CCCC2=O)c1`: the call was inactive.

As for `CCN(C(=O)COC(=O)CCc1ccccc1)c1ccccc1`, the call was inactive.
